Data taken from PubChem BioAssay (NCATS).
Results filed as inconclusive are left out. Active and inactive are the calls of the source. Unless noted, the call rests on the fitted dose curve; in most records, active means well fitted curve in the direction sought with a large enough effect; inconclusive means small, poorly fitted or top-dose-only effect, or another doubt; inactive means no such curve, though single readings can be large; an effect the other way counts as inactive or inconclusive.

Assays:
[1] = molecular target: Cytochrome P450 3A4 (Homo sapiens) (UniProt P08684); test: qHTS Assay for Inhibitors and Substrates of Cytochrome P450 3A4 (AID 884); further: on the % scale 0 is the no-effect control and ±100 the full control effect; nearly all actives have a fitted effect of over 50% in size
Cytochrome P450 3A4 (Homo sapiens), sequence (P08684 whole entry, looked up): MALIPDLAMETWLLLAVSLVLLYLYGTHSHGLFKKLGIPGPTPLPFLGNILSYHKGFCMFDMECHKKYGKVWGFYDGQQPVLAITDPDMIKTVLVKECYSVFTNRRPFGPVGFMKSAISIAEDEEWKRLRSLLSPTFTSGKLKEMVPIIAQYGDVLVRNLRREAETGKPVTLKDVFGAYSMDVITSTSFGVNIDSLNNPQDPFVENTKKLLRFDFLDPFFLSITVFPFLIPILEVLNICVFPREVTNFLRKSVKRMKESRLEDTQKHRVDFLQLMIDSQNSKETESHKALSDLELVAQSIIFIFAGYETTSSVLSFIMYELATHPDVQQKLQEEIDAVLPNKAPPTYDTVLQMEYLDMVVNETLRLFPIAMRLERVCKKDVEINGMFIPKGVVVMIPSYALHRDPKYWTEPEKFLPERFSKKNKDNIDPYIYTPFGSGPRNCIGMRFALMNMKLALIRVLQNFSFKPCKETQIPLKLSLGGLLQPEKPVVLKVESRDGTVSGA
How it was run: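 20 nM human CYP3A4 with 25 uM Luciferin-PPXE (at KM) in 200 mM KPO4, preincubated 10 min with compound; NADPH regeneration started a 60 min RT reaction. Luciferin detected by luminescence, normalized to 57 uM ketoconazole as full inhibition.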

[2] = Confirmation and Secondary Assay for Modulators of Hemoglobin Beta Chain Splicing at IVS2 654 locus (AID 910);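 further: per-well total GFP intensity by laser scanning cytometry after 2-day treatment; % of control where 0% means no effect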
How it was run: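 HeLa cells stably carrying EGFP interrupted by mutant beta-globin IVS2-654 intron (CMV-driven) were treated with compound for 2 days at 37C; corrected splicing was scored as total peak GFP intensity per well (488 nm excitation, 500-520 nm emission).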

[3] = Confirmation and Secondary Assay for Modulators of Hemoglobin Beta Chain Splicing at IVS2 705 locus (AID 930);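 further: HeLa cells stably expressing the EGFP-705 splicing reporter; % of control where 0% means no effect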
How it was run: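 Restored EGFP fluorescence after 2-day compound exposure reports splicing correction in IVS2-705 EGFP reporter HeLa cells; positive control was 500 nM splice-blocking PNA oligo. Signal measured as well total peak GFP intensity (488 nm excitation).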

[4] = qHTS Assay for Lipid Storage Modulators (AID 1519; calls by dose curve; on activity change, negative = inhibition: on the % scale 0 is the no-effect control and ±100 the full control effect); conditions: Drosophila S3 cells, BODIPY lipid droplet/cell ratio, laser cytometry, cells loaded with oleic acid; for activity change, negative = inhibition: at 57.5 µM (top of the series)
How it was run: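 Cells seeded at 5,000 per well were treated with compounds over a concentration series and loaded with oleic acid (400 uM, as added). Lipid droplet fluorescence (488 nm excitation, 500-530 nm channel) was read by laser-scanning cytometry and normalized to 20 uM Triacsin C.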

[5] = molecular target: Luciferin 4-monooxygenase (Photinus pyralis) (UniProt P08659); test: Biochemical firefly luciferase enzyme assay for NPC (AID 624030); further: nearly all actives have a fitted effect of over 70% in size; further: potency means the concentration at half of the fitted maximal effect;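 on activity change, negative = inhibition: purified P. pyralis luciferase at 10 nM with luciferin and ATP substrate; 0% = DMSO and -100% = full luciferase inhibition by PTC124 control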
Luciferin 4-monooxygenase (Photinus pyralis), sequence (P08659 whole entry, looked up): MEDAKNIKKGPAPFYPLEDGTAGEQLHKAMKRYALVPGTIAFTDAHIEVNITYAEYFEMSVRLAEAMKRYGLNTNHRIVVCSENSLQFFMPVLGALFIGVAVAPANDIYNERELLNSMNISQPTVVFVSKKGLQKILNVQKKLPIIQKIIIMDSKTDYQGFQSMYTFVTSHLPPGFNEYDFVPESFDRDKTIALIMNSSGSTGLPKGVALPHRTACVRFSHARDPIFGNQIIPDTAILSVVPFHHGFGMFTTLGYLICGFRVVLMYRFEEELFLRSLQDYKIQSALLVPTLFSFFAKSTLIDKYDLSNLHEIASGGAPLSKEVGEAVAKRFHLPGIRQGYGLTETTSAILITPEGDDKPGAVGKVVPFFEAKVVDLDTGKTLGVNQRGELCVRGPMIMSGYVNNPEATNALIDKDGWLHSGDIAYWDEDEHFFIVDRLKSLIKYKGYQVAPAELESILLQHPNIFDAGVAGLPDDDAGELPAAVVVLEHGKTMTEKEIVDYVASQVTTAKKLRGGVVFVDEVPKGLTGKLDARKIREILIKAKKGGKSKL
How it was run: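 Counter-screen for direct inhibition of the luciferase enzyme by approved-drug library compounds, run at 10 nM enzyme in 50 mM Tris acetate (final). Luminescence was read within 5 min of enzyme-buffer addition and normalized to PTC124 versus DMSO (0%).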

[6] = S16 Schwann cell PMP22 intronic element beta-lactamase assay (AID 624044; calls by dose curve; further: nearly all actives have a fitted effect of over 15% in size; further: potency means the concentration at half of the fitted maximal effect)
How it was run: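 Rat S16 Schwann cells with beta-Lac driven by a PMP22 intronic element, compound-treated 24 h at 37 °C. LiveBLAzer FRET B/G read: 460 nm normalized to potassium clavulanate vs DMSO; 535 nm FRET as viability; concentration-effect curves classified.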

[7] = qHTS profiling for inhibitors of Plasmodium falciparum proliferation (AID 504749); further: potency means the concentration at half of the fitted maximal effect;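 on activity, negative = inhibition: 0% = DMSO vehicle and full inhibition = artemisinin control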; on all read-outs here: nearly all actives have a fitted effect of over 60% in size; conditions: P. falciparum in erythrocytes, SYBR Green DNA, 72 h; for activity, negative = inhibition: at 28.7 µM (top of the series)
How it was run: (§1)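 P. falciparum-infected erythrocytes (0.3% parasitemia, 2.5% hematocrit final) were exposed to compounds for 72 h at 37 C in 5% CO2, then lysed with SYBR Green buffer overnight at room temperature; parasite DNA fluorescence was normalized to artemisinin and DMSO controls.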

CP201 = test: as above; conditions: P. falciparum in erythrocytes, SYBR Green DNA, 72 h; series mostly up to 12.8 µM
How it was run: as §1

CP262 = test: as above; conditions: P. falciparum in erythrocytes, SYBR Green DNA, 72 h; series mostly up to 12.8 µM
How it was run: as §1

CP266 = test: as above; conditions: P. falciparum in erythrocytes, SYBR Green DNA, 72 h; series mostly up to 12.8 µM
How it was run: as §1

DFO2036 = test: as above; conditions: P. falciparum in erythrocytes, SYBR Green DNA, 72 h; series mostly up to 12.8 µM
How it was run: as §1

FAB9 = test: as above; conditions: P. falciparum in erythrocytes, SYBR Green DNA, 72 h; series mostly up to 12.8 µM
How it was run: as §1

JCK = test: as above; conditions: P. falciparum in erythrocytes, SYBR Green DNA, 72 h; series mostly up to 12.8 µM
How it was run: as §1

P94_40 = test: as above; conditions: P. falciparum in erythrocytes, SYBR Green DNA, 72 h; series mostly up to 12.8 µM
How it was run: as §1

PC15 = test: as above; conditions: P. falciparum in erythrocytes, SYBR Green DNA, 72 h; series mostly up to 12.8 µM
How it was run: as §1

PC49 = test: as above; conditions: P. falciparum in erythrocytes, SYBR Green DNA, 72 h; series mostly up to 12.8 µM
How it was run: as §1

[8] = molecular target: Ubiquitin carboxyl-terminal hydrolase 1 (Homo sapiens) (UniProt O94782); test: Inhibitors of USP1/UAF1: Pilot qHTS (AID 504865);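 further: rhodamine fluorescence freed from ubiquitin-rhodamine substrate followed over time; top concentration of the series differs between compounds; on the % scale 0 is the no-effect control and ±100 the full control effect; nearly all actives have a fitted effect of over 35% in size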
Ubiquitin carboxyl-terminal hydrolase 1 (Homo sapiens), sequence (O94782 whole entry, looked up): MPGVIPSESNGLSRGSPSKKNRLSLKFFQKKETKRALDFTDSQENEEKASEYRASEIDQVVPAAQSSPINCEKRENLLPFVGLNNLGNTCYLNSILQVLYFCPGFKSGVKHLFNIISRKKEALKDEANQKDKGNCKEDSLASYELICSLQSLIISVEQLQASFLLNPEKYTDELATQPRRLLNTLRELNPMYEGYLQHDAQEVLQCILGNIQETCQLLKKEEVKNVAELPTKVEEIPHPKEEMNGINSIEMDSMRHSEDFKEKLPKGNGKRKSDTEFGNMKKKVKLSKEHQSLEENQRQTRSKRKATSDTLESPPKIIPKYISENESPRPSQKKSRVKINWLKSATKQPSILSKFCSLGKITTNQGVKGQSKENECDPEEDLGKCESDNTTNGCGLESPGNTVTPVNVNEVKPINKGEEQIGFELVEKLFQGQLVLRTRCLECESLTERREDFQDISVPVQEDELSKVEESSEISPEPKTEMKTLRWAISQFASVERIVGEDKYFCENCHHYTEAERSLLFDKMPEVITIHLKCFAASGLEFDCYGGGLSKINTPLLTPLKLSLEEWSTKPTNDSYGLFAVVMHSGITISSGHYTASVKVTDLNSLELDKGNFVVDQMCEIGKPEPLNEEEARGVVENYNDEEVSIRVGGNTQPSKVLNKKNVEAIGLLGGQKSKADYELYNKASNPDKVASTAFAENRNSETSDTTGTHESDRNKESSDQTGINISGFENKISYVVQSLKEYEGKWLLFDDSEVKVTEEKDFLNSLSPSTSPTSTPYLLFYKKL
How it was run: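 1nM USP1/UAF1 + cpd, 15 min RT; start w/ Ub-Rho 150nM final; kinetic FL 480/540 nm, 6 reads q60 s. Buffer 50mM HEPES pH 7.8, 0.5mM EDTA, 1mM TCEP, 0.01% Tween-20, 0.1 mg/ml BSA.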

[9] = molecular target: DNA dC->dU-editing enzyme APOBEC-3G (Homo sapiens) (UniProt Q9HC16); test: qHTS for inhibitors of Vif-A3G interactions: Validation (AID 588379); further: 0% is about no effect
DNA dC->dU-editing enzyme APOBEC-3G (Homo sapiens), sequence (Q9HC16 whole entry, looked up): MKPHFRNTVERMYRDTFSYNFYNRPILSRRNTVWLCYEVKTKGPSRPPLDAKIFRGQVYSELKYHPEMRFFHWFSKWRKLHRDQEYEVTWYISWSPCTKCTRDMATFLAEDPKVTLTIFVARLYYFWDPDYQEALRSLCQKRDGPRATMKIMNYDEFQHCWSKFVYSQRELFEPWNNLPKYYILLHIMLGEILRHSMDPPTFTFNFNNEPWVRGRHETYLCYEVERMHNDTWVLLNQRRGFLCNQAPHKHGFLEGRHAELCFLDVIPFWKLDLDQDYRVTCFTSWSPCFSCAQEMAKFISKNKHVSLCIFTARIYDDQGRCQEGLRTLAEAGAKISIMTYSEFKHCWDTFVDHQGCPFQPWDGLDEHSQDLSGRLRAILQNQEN
How it was run: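 HeLa cells stably expressing Vif and A3G-eYFP, 700 cells/well, incubated overnight at 37 deg C, then exposed to compound overnight at 37 deg C. Inhibition of Vif-mediated degradation read as increased yellow fluorescence (Ex 488/Em 500-530) by laser-scanning cytometry.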

W2 = test: qHTS profiling for inhibitors of Plasmodium falciparum proliferation (AID 504749); further: nearly all actives have a fitted effect of over 60% in size; further: potency means the concentration at half of the fitted maximal effect;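 on activity, negative = inhibition: 0% = DMSO vehicle and full inhibition = artemisinin control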; conditions: P. falciparum in erythrocytes, SYBR Green DNA, 72 h; series mostly up to 12.8 µM
How it was run: as §1

[10] = measured here: cell count channel max response
[11] = measured here: lipid channel max response

COc1ccc(-c2cc(=O)c3c(O)cc(O[C@H]4OC(COC5OC(C)C(O)C(O)[C@H]5O)C(O)C(O)C4O)cc3o2)cc1O (stereo partly drawn)
6.56%: max response [4, 10]
inactive: Potency [1] | Potency [2] | Potency [3] | activity change, negative = inhibition [4] 5.51% | Potency [5] | Potency [6] | activity, negative = inhibition ([7]; parasite line A) 15% | activity, negative = inhibition ([7]; parasite line B) 23.4% | Potency (CP201) | Potency (CP262) | Potency (CP266) | Potency (DFO2036) | Potency (FAB9) | Potency (JCK) | Potency (P94_40) | Potency (PC15) | Potency (PC49)
15.8%: max response [4, 11]

CC(C)CCCC(C)C1CCC2C3CC=C4CC(O)CCC4(C)C3CCC12C (stereo not drawn)
12%: max response [4, 11]
5.9%: max response [4, 10]
inactive: Potency [1] | activity change, negative = inhibition [4] 7.38% | Potency [8] | outcome [9]

O=c1[nH]c(=O)n([C@@H]2O[C@H](CO)[C@@H](O)[C@H]2O)cc1F
inactive: Potency [1] | activity change, negative = inhibition [4] -3.28% | Potency [8] | outcome [9]
-5.85%: max response [4, 11]
0.66%: max response [4, 10]

COC1CC(O[C@H]2/C(C)=C/CC3CC(C[C@]4(CCC(C)C(C5CCCCC5)O4)O3)OC(=O)[C@H]3C=C(C)/C(=N/O)C4OC/C(=C\C=C\[C@@H]2C)[C@@]43O)OC(C)C1O (stereo partly drawn)
active: Potency (W2) 13500 nM
-0.335%: max response [4, 11]
inactive: Potency [1] | Potency [2] | Potency [3] | activity change, negative = inhibition [4] -12.3% | Potency [5] | Potency [6] | Potency (CP201) | Potency (CP262) | Potency (CP266) | Potency (PC15)
13.8%: max response [4, 10]

C[C@H](CCC(=O)O)[C@H]1CC[C@H]2[C@H]3C(C[C@H](O)[C@]12C)[C@@]1(C)CC[C@@H](O)C[C@H]1C[C@H]3O (stereo partly drawn)
25.2%: max response [4, 11]
inactive: activity change, negative = inhibition [4] 9.53% | Potency [8] | outcome [9]
17.9%: max response [4, 10]

CC(C)Oc1ccc2c(=O)cc(-c3ccccc3)oc2c1
29.4%: max response [4, 11]
14.7%: max response [4, 10]
inactive: Potency [1] | Potency [2] | Potency [3] | activity change, negative = inhibition [4] 14.1% | Potency [6] | activity, negative = inhibition ([7]; parasite line A) -21.9% | Potency (CP201) | Potency (CP262) | Potency (CP266) | Potency (DFO2036) | Potency (FAB9) | Potency (JCK) | Potency (P94_40) | Potency (PC15) | Potency (PC49)
active: Potency [5] 809 nM | Potency (W2) 47.8 nM

COc1ccc(CC(N)C(=O)NC2C(CO)OC(n3cnc4c(N(C)C)ncnc43)C2O)cc1 (stereo not drawn)
18.9%: max response [4, 10]
active: Potency [6] 7.07 µM | Potency ([7]; parasite line A) 794 nM | Potency ([7]; parasite line B) 1000 nM | Potency (CP201) 1.51 µM | Potency (CP262) 675 nM | Potency (CP266) 1.2 µM | Potency (DFO2036) 891 nM | Potency (FAB9) 1.78 µM | Potency (JCK) 3.55 µM | Potency (P94_40) 891 nM | Potency (PC15) 1.26 µM | Potency (PC49) 2 µM | Potency (W2) 338 nM
1.24%: max response [4, 11]
inactive: Potency [2] | Potency [3] | activity change, negative = inhibition [4] -15.4% | Potency [8] | Potency [5]
